# PubChem BioAssay AID602250 (The Scripps Research Institute Molecular Screening Center, 2012)
# Hit rate of the full screen: of about 360,000 compounds, about 2,200 (0.61%) were called active. For the sample, actives were picked, then their nearest neighbours and some compounds at random. Unmarked numbers belong to inactive results.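 The calls were made as follows: active = inhibition above a per-plate cutoff, the plate's mean sample inhibition plus 3 SD (cut at about 24% in these data); inactive = the rest.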
# Experiment: nonselective inhibitors of ATP calcium response in CHO-K1, primary screen, counter-screen for M1 antagonist project, cell-based, Fluo-8 calcium fluorescence, full deck, 1536-well (AID 602250);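 also: 0% = DMSO plus EC80 ATP and 100% = DMSO alone without ATP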
# Conditions: CHO-K1 parental, ATP-induced calcium, Fluo-8 fluorescence; at 3 µM; active compounds read high
row,Structure (SMILES),inhibition
1,CC(=O)Nc1ccc(S(=O)(=O)N2CCN(C(=O)c3ccccc3F)CC2)cc1,0.99%
2,O=C(CCc1nnc(Cc2ccc3c(c2)OCO3)o1)NCCc1ccccc1Cl,-0.82%
3,O=S(=O)(Nc1ccccc1Br)c1cccs1,-11%
4,S=C(NCC1COc2ccccc2O1)Nc1ccc(Br)cc1 (configuration not stated),32.9% (active)
5,O=C(NCCN=C1NS(=O)(=O)c2ccccc21)c1ccc(S(=O)(=O)N2CCOCC2)cc1,2.91%
6,Cn1c(=O)c2c(SCC(=O)N3CCOCC3)nc(C3CC3)nc2n(C)c1=O,-6.78%
7,O=C(COc1ncnc2c(Cl)cc(Cl)cc12)N1CCN(S(=O)(=O)c2ccccc2)CC1,-14%
8,COc1ccc(C(=O)NC2CCCc3c2cnn3-c2cccc(C)c2C)c(OC)n1 (configuration not stated),19.6%
9,COc1cc(Cl)ccc1OCc1cc(C(=O)N2CC[C@@H]3CCCC[C@H]3C2)no1,30.9% (active)
10,COc1cc(-c2nnc(NC(=O)CS(=O)(=O)c3ccc(Cl)cc3)o2)cc(OC)c1OC,12.6%
11,CCC(Cc1ccccc1)NC(=O)C1CCCCC1 (configuration not stated),27.9% (active)
12,COc1ccccc1OCC(=O)OCc1cc(-c2ccco2)on1,-11.2%
13,O=S(=O)(NC1CCCCC1N1CCC(O)CC1)c1ccc(Cl)cc1 (configuration not stated),-4.04%
14,CC(C)C(=O)Nc1ccc2c3c(cccc13)CC2,-5.37%
15,COc1ccc(OC)c(Nc2nc3ccccc3n3cnnc23)c1,-12.2%
16,Cc1cccn2c(=O)c(/C=C(\C#N)S(=O)(=O)c3ccc(Cl)cc3)c(N3CCC(C(N)=O)CC3)nc12,-14.1%
17,CC(=O)Nc1ccc(N2C(=O)CC(Sc3nccc(C)n3)C2=O)cc1 (configuration not stated),23.8% (active)
18,O=C(COc1ccccc1)N1CCN=C1SCc1cccc(F)c1,-5.27%
19,Cc1ccc(NC(=O)c2oc(=O)c3ccccc3c2-c2ccccc2)c(C)c1,-9.65%
20,Cn1c(SCC(=O)N2CCCCC2)nc2c(c1=O)SCC2,8.86%
21,O=C(/C=C(O)/C=C/c1ccc(O)cc1)/C=C/c1ccc(O)cc1,31.8% (active)
22,O=C(c1ccc(S(=O)(=O)N2CCCC2)cc1)N1CCN(c2ccccc2F)CC1,-8.35%
23,CCOc1ccc(NC(=S)N2CCC(N(C)CC3CCCO3)CC2)cc1 (configuration not stated),-7.23%

row,Structure (SMILES),inhibition
1,Cc1ccc(Cn2nnc3c(=O)[nH]c(C4CCN(S(=O)(=O)/C=C/c5ccccc5)CC4)nc32)cc1,-19.1%
2,O=C1NNC(c2ccccc2)=N/C1=C\c1ccc(Cl)cc1,3.07%
3,COC(=O)C1=C(C(=O)OC)C2(OC1c1ccc(Br)cc1)C(=O)c1ccccc1C2=O (configuration not stated),-3.96%
4,Cc1cc(OC(C)C(=O)Nc2ccc(S(=O)(=O)Nc3onc(C)c3C)cc2)cc(C)c1Cl (configuration not stated),8.91%
5,O=C(NCC(=O)N1CCC2(CC1)NCCc1[nH]cnc12)c1ccc(Br)cc1,-11.4%
6,Fc1ccccc1CCNc1nnnn1-c1ccccc1,-1.72%
7,Cc1ccccc1N1CCN(C2CCCN(C(=O)c3cn4c(C)cccc4n3)C2)CC1 (configuration not stated),-0.61%
8,COC(=O)c1ccc(CN2CCCC(C(=O)Nc3cccc(-n4cnnn4)c3)C2)cc1 (configuration not stated),0.04%
9,COCCn1c(Cc2cccn2C)nnc1SCC(=O)Nc1nccs1,-7.19%
10,CCCC(C)c1nnc(NC(=O)C2CC(=O)N(c3ccc(OCC)cc3)C2)s1 (configuration not stated),-4.36%
11,COc1ccccc1Cc1c(-c2ccc(Cl)cc2)nc2c3ccccc3ccn12,-20.1%
12,CCN(CC(=O)Nc1cc(Cl)ccc1C)C(=O)CN1C(=O)NC2(CCCC2)C1=O,-4.87%
13,N/C(=N\OC(=O)/C=C/c1ccccc1)c1ccc(Br)cc1,24.5% (active)
14,CC(=O)c1ccc(NC(=O)CCNS(=O)(=O)c2cc(Br)cnc2N)cc1,0.07%
15,O=C(Cc1ccc([N+](=O)[O-])cc1)Nc1ccc(C(=O)N2CCOCC2)cc1,-11.3%
16,COc1ccc(Nc2oc(-c3ccccc3Cl)nc2C#N)cc1,-14.3%
17,CCSc1nc(O)c(C(c2cccc(OC)c2)c2c(O)nc(SCC)[nH]c2=O)c(=O)[nH]1,-3.25%
18,O=C(c1ccc(F)cc1)N1CCC(n2nnc3ccccc32)CC1,5.53%
19,COc1ccc(Cl)cc1NC(=O)CN(C)C(=O)c1cn(-c2ccccc2)nc1-c1cccs1,-12.4%
20,O[C@H]1C[C@H](c2ccc(Cl)cc2)N(Cc2cccs2)C[C@@H]1n1cc(C2CC2)nn1,-27.1%
21,O=C(NNC(=S)NCc1ccccc1)c1ccc(OC(F)F)cc1,-9.25%
22,CCOC(=O)c1cnc(SCC(=O)Nc2cccc(OC)c2)nc1N,11.2%
23,Cc1onc(-c2c(F)cccc2Cl)c1C(=O)N(C)CC(=O)Nc1cccc(F)c1,-0.6%

row,Structure (SMILES),inhibition
1,CCCC1(C(=O)OCC)NC(c2ccc(N(C)C)cc2)C2C(=O)N(c3ccc4c(c3)OCCO4)C(=O)C21 (configuration not stated),-5.19%
2,COc1ccc(C(=O)NCCCN2CCOCC2)cc1Br,8.25%
3,Cc1nn(Cc2ccccc2)c(C)c1C(=O)N1CCN(CC(=O)Nc2ccccc2Cl)CC1,23.9% (active)
4,CC(=O)N1CCc2c(sc(NC(=O)CCS(=O)(=O)c3ccccc3)c2C#N)C1,0.29%
5,COc1ccc(C(=O)OCC(=O)Nc2cccc(C(C)=O)c2)cc1OC,-4.37%
6,Fc1ccccc1CNC(=S)Nc1ccc(Cl)cc1,7.2%
7,COC(=O)c1ccc(C(=O)NC2CC(C)(C)Cc3c2cnn3-c2ccc(F)cc2)nc1 (configuration not stated),-7.53%
8,Cc1ccc(SCCN2C(=O)NC(C)(C)C2=O)cc1,-11.7%
9,Cc1cccc(OCC(O)Cn2c(=N)n(CCN3CCOCC3)c3ccccc32)c1 (configuration not stated),-12.8%
10,Oc1cc2c(cc1O)CN(C(=S)NCCc1ccc(Cl)cc1)CCC2,1.38%
11,O/N=C(\C[n+]1ccccc1)c1ccc(Br)cc1,-7.88%
12,O=C(c1ccc(C(F)(F)F)cc1)C1CCCN(C(=O)c2csnn2)C1 (configuration not stated),-23.1%
13,CCc1ccccc1N(CC(=O)NCC1CCCO1)C(=O)CCC(=O)Nc1nccs1 (configuration not stated),-0.55%
14,CC1(C(=O)O)CCC(C(=O)Nc2ccc(Cl)c(Cl)c2)C1(C)C (configuration not stated),-12.5%
15,O=C(Cn1nc(C(F)(F)F)c2c1CCC2)NCc1ccc(F)cc1,25% (active)
16,Cc1nn(-c2ccc(F)cc2)c(Cl)c1/C=C(/CCC(=O)O)c1nc2ccccc2s1,-3.61%
17,CCCc1ccc(-c2c(C)sc(NC(=O)c3ccnn3C)c2C#N)cc1,29.1% (active)
18,CN(C(=O)CSc1nnc(-c2n[nH]c3ccccc23)o1)c1ccccc1,-5.61%
19,CCC(=O)N1c2ccc(S(=O)(=O)CCC(=O)N3CCN(c4ccccc4)CC3)cc2CC1C (configuration not stated),24.5% (active)
20,O=C(CN1CCN(S(=O)(=O)c2ccc3ccccc3c2)CC1)NC(=O)NC1CCCCC1,-2.87%
21,CN(C)S(=O)(=O)c1ccc(C(=O)NCCN=C2NS(=O)(=O)c3ccccc32)cc1,-3.13%
22,Cc1ccc(OS(=O)(=O)c2ccc(-c3csc(C)n3)s2)c(C)c1,-12%
23,CCOC(=O)C1=CC[C@@H](c2ccccc2)N(S(=O)(=O)c2ccc(C)cc2)[C@H]1c1cccc(OC)c1,8.14%

row,Structure (SMILES),inhibition
1,Cc1cc(=O)oc2c(C)c(OCC(=O)NCCN3CCOCC3)ccc12,-7.03%
2,O=C(Nc1ccc(-n2cccn2)cc1)C1CCN(Cc2ccsc2)CC1,9.41%
3,Cc1cc2oc(=O)cc(CN(C)Cc3ccccc3)c2cc1Cl,6.2%
4,CC(C)(C)OC(=O)C[C@@H]1C/C=C\C[C@@H](CC(=O)NCCO)C(=O)N[C@H](Cc2c[nH]c3ccccc23)COC1=O,-11.8%
5,COc1cc(OC)nc(N/N=C(\c2ccccc2)c2ccncc2)n1,-9.28%
6,CNS(=O)(=O)c1ccc2c(c1)[nH]c(=S)n2C,35.9% (active)
7,CCCCCCCCn1c2c(c(=N)c3c1CCC3)CCCC2,32.5% (active)
8,Cc1nn(Cc2ccc(Cl)c(Cl)c2)c(C)c1NC(=O)c1cc(C2CC2)on1,-3.24%
9,CC(C)(C)C(=O)Nc1ccc(C(=O)N/N=C/c2ccccc2OC(=O)c2ccc(Cl)cc2Cl)cc1,13.2%
10,COC(=O)c1ccc(-c2c(-c3ccccc3)ncc3cc(OC)c(OC)cc23)cc1,8.1%
11,COC(=O)c1ccccc1NC(=O)CN(Cc1ccc(Cl)cc1)S(C)(=O)=O,-17.4%
12,CCC1(C(=O)c2ccccc2)C(c2cccc([N+](=O)[O-])c2)C1(C(=O)OC)C(=O)OC (configuration not stated),-5.15%
13,CN(Cc1nc(-c2cnccn2)no1)Cc1n[nH]c2c1CCCCC2,-7.73%
14,COc1ccc(NC(=O)/C(C#N)=C\c2cc(OC)c(OCc3ccc(C(=O)O)cc3)cc2Br)cc1,24.8% (active)
15,Cc1ccc(S(=O)(=O)N2C[C@]3(O)C[C@@H]4C(=O)N(c5ccccc5)C(=O)[C@@H]4C[C@]3(OC(=O)NC3CC3)C2)cc1,-3.35%
16,O=C(CN(c1ccc2c(c1)OCCO2)S(=O)(=O)c1ccccc1)Nc1ccc2c(c1)OCO2,30.7% (active)
17,Cc1oc2c(F)c(F)c(F)c(F)c2c1S(=O)(=O)Nc1cccc(C(F)(F)F)c1,27.9% (active)
18,CCCCN(C(=O)c1ccc(OC(F)(F)F)cc1)c1c(N)n(CCC)c(=O)[nH]c1=O,-6.23%
19,COc1ccc(NS(=O)(=O)c2ccc(N3CCN(CCO)CC3)c([N+](=O)[O-])c2)cc1,4.94%
20,Cn1nccc1C(=O)NC1CCCc2c1cnn2-c1ccccc1F (configuration not stated),26.9% (active)
21,CCC(=O)N1c2ccc(S(=O)(=O)NCc3ccco3)cc2CC1C (configuration not stated),-18.4%
22,Cc1scc(C(=O)NNC(=S)NCc2ccccc2)c1C,-15.3%
23,COc1ccc(N2C(=O)CC(Sc3n[nH]c(-c4ccc(C)cc4)n3)C2=O)cc1 (configuration not stated),24.5% (active)
